Assay results as given in PubChem BioAssay (Tox21).
“And” between values parts separate entries of the source, which are not always exact repeats. Equal entries are not always repeated. Results filed as inconclusive are left out. A call without a number means that no potency is given here. Some compounds were tested as several samples or in several runs, with calls that do not always agree. The source made the active and inactive calls. Calls follow the shape of the dose curve; as a rule, active = well fitted cell-killing curve with a large enough effect in the repeat runs; inconclusive = weak or mixed curves, or effect the other way; inactive = flat fitted curve, though single readings scatter.

Assay: qHTS RealTime-Glo MT Cell Viability Assay in HEK293 cells - 24 hour (AID 1224886); also: nearly all actives have a fitted effect of over 50% in size
Conditions: RealTime-Glo luminescence; series mostly up to 76.8 µM
Description: National Center for Advancing Translational Sciences [NCATS]
NIH Chemical Genomics Center [NCGC]
U.S. Environmental Protection Agency [EPA]
National Institutes of Environmental Health Sciences [NIEHS]
National Toxicology Program [NTP]
U.S. Food and Drug Administration [FDA]
Measure of cell viability is critical in the cell-base assay. Analysis of cell viability is necessary for the characterization of cell responses to cytotoxic drugs and environmental stress. A RealTime-Glo MT Cell Viability Assay to monitor cell viability in real time of continues cell culture during 40 hours of compound treatment was used to screen Tox21 10K library compounds in Hek293 cells. The RealTime-Glo MT Cell Viability Assay is a nonlytic, homogeneous, bioluminescent method to measure cell viability in real time using a simple, plate-based method. The assay involves adding NanoLuc luciferase and a cell-permeant prosubstrate to cells in culture. Viable cells reduce the proprietary prosubstrate to generate a substrate for NanoLuc luciferase. This substrate diffuses from cells into the surrounding culture medium, where it is rapidly used by the NanoLuc Enzyme to produce a luminescent signal. The signal correlates with the number of viable cells, making the assay well suited for cytotoxicity studies.
Tox21 Assay Protocol Summary:
The mixture of Hek293 cell suspension and reagents were dispensed at 600cells/6 ul/well in 1536-well tissue culture treated black solid bottom plates using a Multidrop dispenser. After the assay plates were incubated at a 37 C/5% CO2 incubator for 5 hours, 23 nL of compounds dissolved in DMSO, positive and negative controls was transferred to the assay plate by a pintool work station. The plates were incubated at 37 C for 40 hours. The luminescence intensity were measured at 0h, 8h, 16h, 24h, 32h and 40h time points using ViewLux plate reader during compound treatment.
Potency is read from the fitted curve at half-maximal effect.

Compound	Potency
O=C(O)c1ccc(S(=O)(=O)N(Cl)Cl)cc1	49.3 µM (active) and inactive
OC1C(O)C(O)C(O)C(O)C1O (stereo not given)	inactive
C[C@]12CC[C@@H]3c4ccc(O)cc4CC[C@H]3[C@@H]1C[C@@H](O)[C@@H]2O	inactive
CCCCCCCO	inactive
O=C(OCC1CCC2OC2C1)C1CCC2OC2C1 (stereo not given)	inactive
C=C(C)[C@H]1CC=C(C)C(=O)C1	inactive
Clc1ccccn1	inactive
OCc1cccc(Oc2ccccc2)c1	inactive
O=C1CCCC1	inactive
COc1ccccc1OCC(O)CO (stereo not given)	inactive
O=C(O)c1ccc(C(=O)O)c(C(=O)O)c1	inactive
CCO[Si](CCC#N)(OCC)OCC	inactive
C=CCCCCCCCCC(=O)O	inactive
CN(C)c1ccc(Cc2ccc(N(C)C)cc2)cc1	22 µM (active) and 21.9 µM (active)
COc1ccc(OC)cc1	inactive
O=C(O)c1cc2ccccc2cc1O	inactive
CCOCC(=O)O	inactive
CC(=O)CC(C)(C)O	inactive
c1ccc2c(c1)Cc1ccccc1-2	inactive
CNC(=O)Oc1ccc2c(c1)[C@]1(C)CCN(C)[C@@H]1N2C	inactive

Compound	Potency
Nc1ccc(Cl)c(N)c1	inactive
CC1(C)OC[C@@H]2O[C@@]3(C(=O)O)OC(C)(C)O[C@H]3[C@@H]2O1	inactive
Cc1ccc([N+](=O)[O-])cc1S(=O)(=O)O	inactive
OCc1ccccc1	inactive
COc1ccc(CCC(C)=O)cc1	inactive
COc1ccc([N+](=O)[O-])cc1N	inactive
Cc1ccc(C(C)C)c(O)c1	inactive
CC(CCO)CC(C)(C)C (stereo not given)	inactive
Brc1ccc(Br)c(Br)c1	inactive
CCc1ccccc1CC	inactive
CCNc1cccc(C)c1	inactive
CCCOC(=O)c1ccccc1	inactive
COc1cc(OC)c(C(=O)CCCN2CCCC2)c(OC)c1	inactive
C=C(C)CNCC	inactive
CN/C(=C\[N+](=O)[O-])NCCSCc1csc(CN(C)C)n1	inactive
CC(C)CCCCCCCOC(=O)CCCCC(=O)OCCCCCCCC(C)C	inactive
C=C(C)C(=O)OCC(C)C	inactive
COC(=O)c1cccnc1	inactive
NCCCCCCN	inactive
O=c1[nH]cnc2[nH]ncc12	inactive
